# Screening results from PubChem.
# Rab9 promoter act = Rab9 promoter activation | Huh7 Rab9 promoter-luciferase reporter, luminescence, 24 h | Potency, µM (series often up to 9.22 µM), for inactives: top-dose activation, negative = inhibition, actives largely listed as activators | actives 2.8% (n = 320,000); note: % of control where 0% means no effect; nearly all actives have a fitted effect of over 60% in size
#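 Luminescence from Amplite-detected luciferase (10 minutes, ambient) reports Rab9 promoter activation. Before that, stable Rab9-luciferase Huh7 cells (1500/well, reduced-serum OP-MEM I plus 10% FBS) were exposed to compound for 24 hours at 37C.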
# FLuc modulator = inhibits or activates purified firefly luciferase, miR-21 counter-screen | P08659 | purified FLuc, Km substrates, luminescence inhibition | Potency, µM (titrated, usually from 57.5 µM), without a hit: at the top dose activity change, negative = inhibition, usual class: inhibitors | actives 6.9% (n = 360,000);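 note: plate controls were vehicle for no effect and reference inhibitor for full effect; nearly all actives have a fitted effect of over 55% in size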
# Target sequence (P08659 whole entry, looked up): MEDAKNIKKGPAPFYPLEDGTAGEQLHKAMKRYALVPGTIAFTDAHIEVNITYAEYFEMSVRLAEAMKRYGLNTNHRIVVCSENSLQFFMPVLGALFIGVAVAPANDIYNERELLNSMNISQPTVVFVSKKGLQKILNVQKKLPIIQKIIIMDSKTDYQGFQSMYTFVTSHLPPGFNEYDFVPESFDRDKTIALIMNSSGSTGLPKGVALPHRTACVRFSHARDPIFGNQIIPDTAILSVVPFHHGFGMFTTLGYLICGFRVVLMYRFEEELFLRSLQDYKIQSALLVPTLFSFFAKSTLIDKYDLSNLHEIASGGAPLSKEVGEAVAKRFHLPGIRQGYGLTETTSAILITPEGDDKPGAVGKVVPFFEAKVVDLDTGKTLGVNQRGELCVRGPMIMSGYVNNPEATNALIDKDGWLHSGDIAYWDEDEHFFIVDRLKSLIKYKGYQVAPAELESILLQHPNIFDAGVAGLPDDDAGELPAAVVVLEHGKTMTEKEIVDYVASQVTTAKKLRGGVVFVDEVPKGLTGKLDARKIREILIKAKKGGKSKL
#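 Purified P. pyralis luciferase (10nM final) with 10uM D-luciferin and 10uM ATP (Km levels) in 50mM Tris acetate pH 7.5, 10mM Mg acetate, 0.01% Tween-20, 0.05% BSA; qHTS 6-point titration, ~60 µM downward; luminescence read.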
# NPC1 promoter act = activates the NPC1 promoter; actives 2.4% (n = 320,000); Huh7 NPC1 promoter luciferase reporter, 24 h; Potency, µM (highest dose often 9.22 µM), for inactives: top-dose activation, actives largely listed as activators; note: % of control where 0% means no effect; nearly all actives have a fitted effect of over 60% in size
#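 Luciferase expression driven by the NPC1 promoter was measured in stably transfected Huh7 cells after a 24 h compound incubation, using a luciferase reagent and a luminescence read.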
# ELG1 genotox = inducers of genotoxicity in HEK293T ELG1-luciferase cells; AID 504466; HEK293T ELG1-luciferase reporter, luminescence, 16 h; Potency, µM (top dose mostly 46 µM), without a hit: top-dose activity change, positive = activation, hits mostly activators; actives 1.3% (n = 330,000); note: % of control where 0% means no effect; nearly all actives have a fitted effect of over 60% in size
#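 DMSO vehicle served as control against compound-treated ELG1-luciferase HEK293T cells; exposure lasted 16 hr at 37 °C and 5% CO2, followed by ONE-Glo luminescence detection after 30 min.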
# SMN2 splice enh = increases expression of the SMN2 splice variant; HEK293 SMN2-luciferase splicing reporter, luminescence, 30-36 h; Potency, µM (top dose mostly 46.1 µM), for the others: at the top dose activity change, positive = activation, most hits filed as activators; actives 2.8% (n = 210,000); note: % of control where 0% means no effect; nearly all actives have a fitted effect of over 55% in size
#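 qHTS luciferase splicing reporter: luminescence rises when SMN2 exon 7 is included in transfected HEK293 cells. Compound exposure lasted 30-36 h at 37C, with 4.5 mM final sodium butyrate as control, followed by a ONE-Glo read.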
# ELG1 DNA repair = ELG1-dependent DNA repair inhibition; HEK293T ELG1-luciferase reporter, luminescence, 16 h; DNA damage induced by 5-fluorouridine; actives 2.3% (n = 330,000); Potency, µM (titrated, usually from 46.1 µM), without a hit: at the top dose activity change, negative = inhibition, usual class: inhibitors; note: % is set by controls: 0 for no effect and ±100 for the full control effect; nearly all actives have a fitted effect of over 55% in size
#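 Overnight (16 hr) co-exposure of 2,000 cells/well to 5-fluorouridine and compound at 37 °C preceded detection. Luciferase was quantified via ONE-Glo luminescence; loss of signal denotes inhibition.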
# * marks the source's active call; other numbers are inactive results; ? = inconclusive; nt = not tested or not shown; [ ] = another dose, or the depositor's remark. The list is not random: actives were taken first. Their share in the collection is about 9.2%. Calls come from the whole dose curve; as a rule, active = well fitted curve in the direction sought with a large enough effect; inconclusive = small, poorly fitted or top-dose-only effect, or another doubt; inactive = no such curve, though single readings can be large; an effect the other way counts as inactive or inconclusive. Potency is the fitted concentration of half-maximal effect.
SMILES,Rab9 promoter act,FLuc modulator,NPC1 promoter act,ELG1 genotox,SMN2 splice enh,ELG1 DNA repair
CCC(C)N(C(=O)COC(=O)CNC(=O)c1sc2ccccc2c1Cl)C1CCS(=O)(=O)C1 (configuration not stated),-1.6%,21.3µM*,5.6%,11.3%,nt,?
Cc1nc2ncccn2c1-c1csc(NCc2ccco2)n1,-8.2%,-15.5%,0.2%,15.5%,-23.6%,?
CCn1c(=O)c(C(=O)CN2CCN(S(=O)(=O)c3cc(C)ccc3C)CC2)c(N)n(Cc2ccccc2)c1=O,-20.3%,2.4%,-1.1%,-6.0%,-7.4%,6.51µM*
CC(=O)Nc1ccc(NC2=CC(=O)c3ccccc3C2=O)cc1,2µM*,?,?,?,nt,?
C/C(=N\NC(=O)COc1ccc(C(C)(C)C)cc1)c1ccc2c(c1)OCCO2,-1.4%,19µM*,-2.7%,-0.6%,1.3%,21.5%
CC(=O)Nc1ccc(S(=O)(=O)Nc2nc3ccc(C)cc3s2)cc1,-1.5%,-1.7%,-4.3%,4.2%,-1.2%,6.1%
CCOc1ccc(NC(=O)c2ccc3[nH]c(C)c(C)c3c2)cc1,nt,13.5µM*,nt,nt,nt,nt
Cn1c(=O)n(Cc2ccc(F)cc2)c(=O)c2c1nc1n2CCCN1Cc1ccccc1,-6.4%,0.6%,-4.0%,-9.7%,-65.7%,20.6µM*
O=C1C2C(C(=O)N1/N=C/c1cccc([N+](=O)[O-])c1)C1C=CC2C12CC2 (configuration not stated),?,7.57µM*,?,?,16.3%,?
O=C(N/N=C/c1ccc(F)cc1)c1cccc(NC(=O)c2ccccc2Cl)c1,6.1%,9.53µM*,-0.1%,2.1%,nt,0.5%
Cc1c(Cl)cccc1NC(=O)c1ccc2c(c1)CCCN2S(C)(=O)=O,nt,-6.6%,nt,nt,-5.8%,nt
Cc1cc(C)cc(NC(=O)c2ccc3nc[nH]c3c2)c1,12.8%,6.75µM*,11.5%,9.8%,-4.0%,?
Cc1nc2ccccc2c(=O)n1/N=C/c1cn(-c2ccccc2)nc1-c1cccs1,26.2%,2.69µM*,18.6%,-0.5%,-16.8%,?
Cc1ccc(CCNC(=O)c2ccc3c(c2)N(Cc2ccccc2F)C(=O)c2ccccc2S3=O)cc1 (configuration not stated),nt,-2.1%,nt,nt,6.7%,nt
COc1ccc(/C=C(\C#N)C(=O)OCC(=O)Nc2ccc(-c3nc4ccc(C)cc4s3)cc2)cc1,0.398µM*,1.69µM*,0.447µM*,0.651µM*,2.51µM*,?
CC(=O)N1c2ccc(S(=O)(=O)NCCC(=O)Nc3ccc(C)c(F)c3)cc2CC1C (configuration not stated),-0.8%,-0.7%,-0.3%,0.0%[9.26 µM],nt,-0.5%
Cn1nccc1C(=O)NC1CCCc2c1cnn2-c1cc(F)cc(F)c1 (configuration not stated),6.5%,?,-4.0%,-2.1%,nt,?
CN(CCc1cnn(C)c1)C(=O)C1CCC(=O)N(CC2CCCCC2)C1 (configuration not stated),6.8%,-0.4%,1.9%,0.0%,nt,-4.0%
O=C(Nc1ccc(-c2nnc(-c3ccccc3)o2)cc1)C(F)(F)F,1.26µM*,?,1.58µM*,?,nt,?
O=C(/C=C/c1ccccc1)Nc1nc2n(n1)C(c1ccc(F)cc1)C=C(c1ccccc1)N2 (configuration not stated),nt,-7.5%,nt,nt,nt,nt
CCOC(=O)C1=C(CC)Nc2ccccc2N=C1NC(=O)c1ccc(OC)c(S(=O)(=O)N2CCCCC2C)c1 (configuration not stated),-4.0%,2.1%,-2.9%,-10.7%,-18.2%,23.1µM*
CCN(CC)c1ccc(S(=O)(=O)N2CCOCC2)cc1NC(=O)CN1C(=O)NC2(CCC(C)CC2)C1=O (configuration not stated),-4.9%,5.3%,-2.6%,0.5%,nt,?
CN(C)c1ccc(-c2nnn(CC(=O)Nc3ccccc3N3CCOCC3)n2)cc1,8.6%,26.9µM*,29.7%,-1.8%,-12.5%,14.6µM*
COc1ccc(CCN(C)C(=O)c2ccc(C)c(S(=O)(=O)N3CCCCC3)c2)cc1OC,-4.3%,0.2%,0.5%,-1.0%,nt,?
O=C(COc1ccc2c(c1)OCO2)Nc1nccs1,0.447µM*,1.69µM*,0.398µM*,2.31µM*,nt,?
SMILES,Rab9 promoter act,FLuc modulator,NPC1 promoter act,ELG1 genotox,SMN2 splice enh,ELG1 DNA repair
Cc1ccc2nc(-c3ccc(NC(=S)NC(=O)CC(C)C)cc3)sc2c1,1.12µM*,23.9µM*,0.562µM*,9.2µM*,31.3%,?
S=C(Nc1ccc(CN2CCCCC2)cc1)Nc1cccc(Cl)c1Cl,10.0%,2.0%,8.2%,-4.3%,nt,?
CCN1C(=O)c2ccc(-c3nc4ccccc4c(=O)o3)cc2C1=O,4.7%,-10.7%,-2.0%,2.3%,nt,2.8%
CCOC(=O)CCc1c(C)c2ccc3c(c2oc1=O)CN(CCCO)CO3,0.5%[1.84 µM],-1.0%,-3.3%,-0.7%,nt,4.8%
O=c1oc2c3c(ccc2c2ccccc12)OCN(Cc1ccccc1Cl)C3,nt,-16.1%,nt,nt,2.8%,nt
CN(C)c1cccc(C(=O)NCc2ccc(Cl)cc2)c1,-0.7%,-17.4%,-0.3%,-4.5%,-22.8%,?
COc1ccc2cc(-c3nc4ccc(C(=O)O)cc4[nH]3)c(=O)oc2c1,nt,0.12µM*,nt,nt,nt,nt
Brc1ccccc1OCCOc1cccc2cccnc12,-3.2%,12µM*,-2.9%,10.7%,?,?
O=c1oc2cc(O)ccc2cc1-c1ccc2c(c1)OCCO2,nt,nt,nt,nt,17.8µM*,nt
O=C(OCC(=O)c1ccc[nH]1)c1ccc(Br)cc1,3.0%,?,-0.3%,3.2%,nt,23.0%
COc1ccc(CC(=O)N(C)CC(=O)Nc2cccc(F)c2)cc1S(=O)(=O)N1CCOCC1,10.3%,-0.1%,-3.1%,4.3%,nt,-0.5%
O=C(Nc1cc(C(=O)N2CCCC2)ccc1N1CCCC1)c1ccccc1F,10.1%,-1.3%,0.2%,-26.6%,nt,?
CCCCN1CCNC[C@@H]1c1ccccc1,0.4%,3.3%,-5.9%,1.0%,nt,25.9%
CC(C)NC(=S)N1CCN(Cc2ccc3c(c2)OCO3)CC1,-5.0%,-1.2%,-5.9%,-0.4%,-1.6%,6.0%
CCC(=O)Nc1ccc(NC(=O)c2ccc3c(c2)OCO3)cc1,-5.7%,-18.8%,-2.4%,14.3%,-1.1%,?
COCCn1c(SCC(=O)c2c(-c3ccccc3)n(C)c3ccccc23)nnc1-c1ccncc1,-9.8%,1.3%,-0.8%,-0.3%,16.2%,?
